Rows were chosen to be rich in hits. Some 2.4% of all compounds tested hit in one or more screens of this group.
FEN1 inh: inhibitors of human flap endonuclease 1; Recombinant FEN1 flap cleavage, fluorescence, 15 min; AID 588795; Potency, µM (top dose mostly 114 µM), for the others: top-dose activity change, negative = inhibition, hits mostly inhibitors; 0.35% of 390,000 active; further: on the % scale 0 is the no-effect control and ±100 the full control effect; nearly all actives have a fitted effect of over 65% in size
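In this screen, 50 nM flap DNA substrate was added to 10 nM FEN1 pretreated with compound for 15 min at room temperature; cleavage was followed with reads at 0 and 15 min, and Hill fitting gave concentration–response parameters.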
POLK inh: blocks human DNA polymerase kappa activity | 0.53% of 400,000 active | Potency, µM (top dose mostly 107 µM), without a hit: at the highest dose activity, negative = inhibition, actives largely listed as inhibitors | purified Pol kappa, fluorescent DNA synthesis assay, 10 min | AID 588579 | Q9UBT6; further: on the % scale 0 is the no-effect control and ±100 the full control effect
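Kinetic fluorescence screen: compound preincubated 15 min RT with 10 nM enzyme; 50 nM substrate (final) initiates; reads at 0/10 min.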
WRN helicase inh: blocks human WRN helicase; WRN helicase unwinding, fluorescent forked duplex, kinetic; Potency, µM (doses to about 114 µM), inactives show at the highest dose activity change, negative = inhibition, most hits filed as inhibitors; 0.46% of 360,000 active; AID 651768; further: on the % scale 0 is the no-effect control and ±100 the full control effect; nearly all actives have a fitted effect of over 55% in size
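Kinetic fluorescence helicase assay: unwinding of a quenched forked DNA duplex (100 nM final) with 2 mM ATP final raises red fluorescence (525/598 nm). Compounds sat 15 min at room temperature with 20 nM WRN beforehand.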
POLB inh: DNA polymerase beta (human) inhibition | P06746 | Pol beta primer extension/strand displacement, fluorescence kinetic | Potency, µM (titrated, usually from 114 µM), for inactives: at the top dose activity change, negative = inhibition, usual class: inhibitors | 1.3% of 340,000 active; further: on the % scale 0 is the no-effect control and ±100 the full control effect
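Pol beta (10 nM) was preincubated with compound for 15 min at room temperature. The reaction was then started with 50 nM substrate and read immediately and after a further 10 min at room temperature.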
POLH inh: inhibitors of human DNA polymerase eta. recombinant Pol eta, fluorescent DNA replication assay. Potency, µM (highest dose often 114 µM), for inactives: at the top dose activity change, negative = inhibition, most hits filed as inhibitors. 1.2% of 390,000 active; further: on the % scale 0 is the no-effect control and ±100 the full control effect
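Pol eta (10 nM) was preincubated with compounds for 15 min at room temperature, after which fluorescent replication substrate (50 nM final) was added to start the reaction. Fluorescence was read kinetically at 0 and 10 min.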
POLI inh: blocks human DNA polymerase iota activity; Q9UNA4; Pol iota fluorescent replication assay, 10 min; Potency, µM (titrated, usually from 115 µM), for inactives: at the top dose activity, negative = inhibition, actives largely listed as inhibitors; 1% of 390,000 active; AID 588590
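Fluorescent replication assay read twice, at 0 min and 10 min after adding 50 nM (final) substrate. Enzyme (10 nM) and compounds were first incubated 15 min at room temperature; enzyme-free buffer wells were negative controls.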
Active calls of the source: *; ? = inconclusive; . = not tested or not shown; [ ] = remark or other dose. The call rests on the fitted dose curve; in most records, active means well fitted curve in the direction sought with a large enough effect; inconclusive means small, poorly fitted or top-dose-only effect, or another doubt; inactive means no such curve, though single readings can be large; an effect the other way counts as inactive or inconclusive. Potency means the concentration at half of the fitted maximal effect.

SMILES	FEN1 inh	POLK inh	WRN helicase inh	POLB inh	POLH inh	POLI inh
CCn1cc(C(=O)NCCc2ccc(OC)c(OC)c2)c(=O)c2cc(S(=O)(=O)N3CCc4ccccc4C3)ccc21	-11%	-8%	.	-12%	-20%	-3%
COc1cccc(C(=O)NCC2CCN(c3ccc(S(=O)(=O)N4CCOCC4)cc3)CC2)c1	14%	0%	-1%[57.1 µM]	40µM*	-13%	20%
CCOC(=O)c1cc(C)n(CC2CCC(C(=O)Nc3ccc(OC)cc3)CC2)c1C (stereo not given)	-1%	2%	.	26%	-6%	8%
Cc1nc2scc(C)n2c(=O)c1S(=O)(=O)Nc1ccc(N2CCN(S(C)(=O)=O)CC2)cc1	8%	-11%	-13%	?	?	50µM*
COc1ccc(S(=O)(=O)NCCSCc2ccco2)cc1OC	-15%	-27%	-2%[11.6 µM]	40µM*	?	45µM*
COc1cc2c(NC3CCN(C)CC3)nc(N3CCCN(C)CC3)nc2cc1OCCCCCN(C)C	22µM*	-14%	.	.	.	?
CCN(CC)c1ccc(C(=C2C=CC(=[N+](CC)CC)C=C2)c2ccccc2)cc1	19%	-3%	45µM*	.	-10%	8%
Oc1cccc(O)c1	.	-2%[60.1 µM]	.	.	.	.
CC1=C(C(=O)OC(C)C)C(c2ccco2)NC(=O)N1 (stereo not given)	-5%	-13%	-24%	50µM*	?	?
COc1ccc(-n2c(SCC(=O)NCc3ccccc3)nc3n[nH]c(C)c3c2=N)cc1	-10%	-2%[60.1 µM]	.	-12%	-3%	2%
CN(c1nccc(=O)[nH]1)C1CCN(c2nc3ccccc3n2Cc2ccc(F)cc2)CC1	.	-1%[19.4 µM]	.	.	.	.
Cc1csc2c(=O)sc(NC(=O)c3ccco3)nc12	-14%	-11%	0%	?	40%	6%
CCCN(C(=O)c1noc2c1COc1ccc(C)cc1-2)c1ccc(Cl)c(Cl)c1	18%	-2%	.	6%	-7%	29%
O=C(CN1C(=O)c2ccccc2S1(=O)=O)NCCSCc1ccccc1Cl	-14%	-14%	-9%	-1%	1%	0%
O=C(CSc1nnc(-c2ccco2)c(-c2ccco2)n1)c1ccccc1	?	79µM*	?	-5%	35µM*	18µM*
Cn1c(=O)c2c(-c3ccc(Br)cc3)n(Cc3ccc(F)cc3)cc2n(C)c1=O	?	?	.	-19%	-9%	89µM*
Cc1ccc(/C=c2/sc3n(c2=O)CCCN=3)o1	0%	-14%	2%	?	-13%	-7%
COc1cccc(-c2nc(NC3CCNCC3)c3ccccc3n2)c1	.	-8%[60.1 µM]	.	.	.	.
Cc1ccc(CNc2ccc3nnc(-c4ccccc4)n3n2)cc1	12%	0%	-2%	56µM*	?	28%
O=C(NC(=S)Nc1ccc(Cl)c(C(=O)O)c1)c1ccc(OCc2ccccc2)cc1	8%	7%	-2%	-22%	-15%	38%
CCc1ccc(NC(=O)C(C)Sc2nc(-c3ccco3)c(C#N)c(=O)[nH]2)cc1 (stereo not given)	-20%	-39%	?	-17%	18µM*	?
Cc1nn(-c2cccc(C(F)(F)F)c2)c(Cl)c1/C=N/Nc1cccc(C(=O)O)c1	-13%	1%	-6%	56µM*	-9%	0%
Cn1nnnc1SCC1=C(C(=O)O)N2C(=O)[C@@H](NC(=O)[C@H](O)c3ccccc3)[C@H]2SC1	?	1.6µM*	25µM*	10µM*	1.3µM*	3.2µM*
O=c1c(C(c2nnnn2C2CCCCC2)N2CCCCC2)coc2ccc(Cl)cc12 (stereo not given)	-7%	-9%	1%	100µM*	-13%	8%
CCOC(=O)c1c(C)[nH]c(=S)c(C#N)c1-c1ccc(Cl)cc1	0%	-27%	4%	2%	-21%	79µM*
SMILES	FEN1 inh	POLK inh	WRN helicase inh	POLB inh	POLH inh	POLI inh
O=C(CCS(=O)(=O)c1ccccc1)Nc1ccc(Cl)cn1	1%	-17%	-9%[57.1 µM]	32µM*	-4%	17%
O=[N+]([O-])c1cccc(C2=N[C@@H](Cc3ccccc3)CO2)c1	.	-14%	.	.	.	.
O=C(NCc1ccc(Cl)cc1)C(=O)NCC(c1cccnc1)N1CCN(c2ccccc2)CC1 (stereo not given)	-13%	-10%	.	-14%	-13%	2%
Cc1c(Cl)cnc(NC(=O)COC(=O)C(NC(=O)c2ccco2)C(C)C)c1Cl (stereo not given)	14%	-4%	-29%	45µM*	89µM*	?
COc1cc2sc3cc(NCc4ccc(C)o4)ccc3c(=O)c2cc1OC	32µM*	79µM*	-11%[11.6 µM]	.	-22%	22µM*
c1cnc2[nH]ccc2c1	19%	10%	.	.	.	49%
O=C(c1csnn1)N1CCC[C@@]2(CCN(Cc3cc(C(F)(F)F)cc(C(F)(F)F)c3)C2)C1	.	-2%[60.1 µM]	.	.	.	.
CC1(C)CO[C@@H](CC(=O)O)CN1	.	8%[19.4 µM]	.	.	.	.
CN(C)c1ccc(NC(=O)CSc2nc3c(c(=O)[nH]2)CCCC3)cc1	-8%	?	-2%[11.6 µM]	?	79µM*	?
COC(=O)CCCC1=CC2=C(c3ccccc3)C(=O)C(C)(OC(=O)C3CCCC3)C(=O)C2=CN1C1CCCC1 (stereo not given)	-10%	-5%	-2%	6%	-4%	44%
Cc1oc2c(C)c3oc(=O)c(CCC(=O)N4CCCCC4)c(C)c3cc2c1C	7%	-11%	.	-4%	-15%	0%
O=C1/C(=C/c2ccco2)SC(=S)N1CCC(=O)N1CCCCC1CCO (stereo not given)	1%	11%	56µM*	?	22µM*	15%
O=C(Nc1nnc(C2CC2)s1)C1Cc2ccccc2CN1S(=O)(=O)c1cccs1 (stereo not given)	12%	?	-18%[57.1 µM]	11µM*	7.1µM*	-73%
CCc1cccc(NC(=O)Cn2c(=O)n(CC(=O)NCCc3ccccc3)c(=O)c3ccccc32)c1	10%	?	.	12%	-3%	?
CCc1ccccc1NC(=O)C1CCN(C2=NS(=O)(=O)C(c3ccc(C)c(C)c3)=C2C)CC1	-12%	-33%	.	13µM*	.	-10%
CCn1c(=O)c2cc(C(=O)NC3CCCCCC3)sc2c2ccccc21	-20%	-2%	.	-6%	-6%	8%
COc1ccc(CN(Cc2ccccc2)C(=O)c2cccc(C#N)c2)cc1COc1ccc(NC(C)=O)cc1	4%	7%	.	.	.	-1%
